Reference: PubChem BioAssay (Tox21)
Results filed as inconclusive are left out. Unmarked numbers belong to inactive results. Active and inactive are the calls of the source. Calls come from the whole dose curve; as a rule, active = well fitted inhibition curve with a large enough effect in the repeat runs; inconclusive = weak or mixed curves; inactive = no such curve, though single readings can be large or run the other way.

Biological target: Androgen receptor (Homo sapiens) (UniProt P10275)
Test: qHTS assay to identify small molecule antagonists of the androgen receptor (AR) signaling pathway using the MDA cell line in the presence of 0.5 nM R1881 (AID 1259243); note: nearly all actives have a fitted effect of over 50% in size
Settings: MDA-kb2 MMTV-luciferase, R1881 0.5 nM, 16 h; series mostly up to 92.4 µM; activity, negative = inhibition: at the top concentration
In short: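 Reporter cells cultured without CO2 receive test chemicals, then 0.5 nM R1881 final; after 16 hr at 37C, ONE-Glo is added and light output recorded.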
% is set by controls: 0 for no effect and ±100 for the full control effect; potency is the fitted concentration of half-maximal effect.

Androgen receptor (Homo sapiens), sequence (P10275 whole entry, looked up): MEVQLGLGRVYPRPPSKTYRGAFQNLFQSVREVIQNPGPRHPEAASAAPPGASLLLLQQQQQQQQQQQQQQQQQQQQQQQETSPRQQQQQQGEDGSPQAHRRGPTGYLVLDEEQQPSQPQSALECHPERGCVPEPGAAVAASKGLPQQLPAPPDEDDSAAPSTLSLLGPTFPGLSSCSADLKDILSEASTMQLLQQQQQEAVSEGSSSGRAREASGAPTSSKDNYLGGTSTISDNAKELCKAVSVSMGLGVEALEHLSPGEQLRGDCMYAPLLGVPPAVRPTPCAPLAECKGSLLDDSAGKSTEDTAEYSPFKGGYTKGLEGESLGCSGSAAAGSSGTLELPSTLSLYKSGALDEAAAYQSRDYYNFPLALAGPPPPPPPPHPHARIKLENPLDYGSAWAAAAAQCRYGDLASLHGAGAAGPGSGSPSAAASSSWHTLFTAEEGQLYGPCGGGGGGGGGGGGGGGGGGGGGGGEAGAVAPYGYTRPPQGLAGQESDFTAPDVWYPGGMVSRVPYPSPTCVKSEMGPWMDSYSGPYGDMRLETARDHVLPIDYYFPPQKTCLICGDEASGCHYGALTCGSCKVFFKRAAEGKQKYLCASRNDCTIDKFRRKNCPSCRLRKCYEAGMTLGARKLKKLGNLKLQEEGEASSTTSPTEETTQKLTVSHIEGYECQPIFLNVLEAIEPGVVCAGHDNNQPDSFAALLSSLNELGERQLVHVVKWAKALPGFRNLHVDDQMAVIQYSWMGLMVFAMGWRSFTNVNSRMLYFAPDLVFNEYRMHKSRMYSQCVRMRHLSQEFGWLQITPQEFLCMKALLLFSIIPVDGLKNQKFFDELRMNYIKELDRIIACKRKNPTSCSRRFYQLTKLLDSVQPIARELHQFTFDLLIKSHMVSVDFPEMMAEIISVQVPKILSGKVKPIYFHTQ

Structure (SMILES)	activity, negative = inhibition	Potency
Fc1cc(Br)ccc1CBr	-0.264% [at 42.5 µM]	
CC(Cl)(Cl)[N+](=O)[O-]	3.62%	
COC(=O)C(c1ccccc1)C1CCCCN1 (configuration not stated)	1.89%	
c1cc2c(c(N3CCNCC3)c1)OCCO2	-2.21% [at 42.5 µM]	
CNC(=O)N(C)c1nc2ccccc2s1	-18.9%	
CC1COC2(c3ccccc3Cl)c3cc(Cl)ccc3NC(=O)CN12 (configuration not stated)	-17.8% [at 42.5 µM]	
O=C1OC(CCN2CCCCC2)OC1(c1ccccc1)c1ccccc1 (configuration not stated)	-6.73% [at 42.5 µM]	
c1ccc(N2CCNCC2)cc1	-3.02% [at 42.5 µM]	
COc1ncc(F)c2nc(S(=O)(=O)Nc3c(F)cccc3F)nn12	6.51% [at 42.5 µM]	
CNC(=O)Oc1c(C(C)(C)C)cc(C)cc1C(C)(C)C	1.04%	
Clc1ccccc1N1CCNCC1	-10.4% [at 42.5 µM]	
O=C(O)c1ccc2[nH]cc(CCCCN3CC=C(c4ccccc4)CC3)c2c1	-1.08% [at 42.5 µM]	
CCN(CC)C(C)C(=O)c1ccccc1 (configuration not stated)	30.9% [at 42.5 µM]	
CCOP(=S)(OCC)Oc1ncn(-c2ccccc2)n1	8.23%	
COc1ccc2c(c1OC)CN1CCc3cc4c(cc3C1C2)OCO4 (configuration not stated)		26.6 µM (active)
CCCCCCI	0.832%	
CCC(=O)C(CCN(C)C)(c1ccccc1)c1ccccc1	-2.89% [at 42.5 µM]	
CCOC(=O)C(c1c(O)c2ccccc2oc1=O)c1c(O)c2ccccc2oc1=O	5.85% [at 42.5 µM]	
CC(C(O)c1ccccc1)N(C)C/C=C/c1ccccc1 (configuration not stated)	4.17% [at 42.5 µM]	
CCC(C)(C)c1cc(-n2nc3ccccc3n2)c(O)c(C(C)(C)CC)c1		39.2 µM (active)
CC(Oc1ccc(Oc2ncc(C(F)(F)F)cc2Cl)cc1)C(=O)O (configuration not stated)	-28.8%	
C#C[C@]1(O)C=C[C@H]2[C@@H]3CCC4=CC(=O)CC[C@@H]4[C@H]3CC[C@@]21CC	153% [at 42.5 µM]	
